An excerpt weighted towards active compounds, which were near 2.2% of everything screened.
Mm-Cpn inhibitor: Inhibitors of TCP-1 ring complex (TRiC) of Methanococcus maripaludis (MmCpn): qHTS; Potency, µM (top dose mostly 76.9 µM), inactives show at the highest dose activity, negative = inhibition, usual class: inhibitors; AID 504842, 2011; purified Mm-Cpn ATPase, ADP Transcreener TR-FRET; Chaperonin Mm-Cpn (Methanococcus maripaludis); 330,000 tested, 0.031% active; also: potency is read from the fitted curve at half-maximal effect; % is scaled to controls: 0 for no effect and ±100 for the full control effect; nearly all actives have a fitted effect of over 80% in size
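Measured: ADP formation by purified Mm-CPN. Conditions: 25 nM protein, 10 uM ATP, Tris pH 7.4 with Mg2+, K+ and DTT, 37°C for 30 min. Detection: Transcreener HTRF after 30 min at room temperature.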
GLP-1R agonist: qHTS of GLP-1 Receptor Agonists | Glucagon-like peptide 1 receptor (Homo sapiens), P43220 | HEK293 GLP-1R CRE-luciferase, luminescence, 4-6 h; cells express a hypersensitive GLP-1R form | Potency, µM (titrated, usually from 45.6 µM), inactives show at the highest dose activation, actives largely listed as activators | 380,000 tested, 0.007% active; also: potency is read from the fitted curve at half-maximal effect; % of control where 0% means no effect
Target sequence (P43220 whole entry, looked up): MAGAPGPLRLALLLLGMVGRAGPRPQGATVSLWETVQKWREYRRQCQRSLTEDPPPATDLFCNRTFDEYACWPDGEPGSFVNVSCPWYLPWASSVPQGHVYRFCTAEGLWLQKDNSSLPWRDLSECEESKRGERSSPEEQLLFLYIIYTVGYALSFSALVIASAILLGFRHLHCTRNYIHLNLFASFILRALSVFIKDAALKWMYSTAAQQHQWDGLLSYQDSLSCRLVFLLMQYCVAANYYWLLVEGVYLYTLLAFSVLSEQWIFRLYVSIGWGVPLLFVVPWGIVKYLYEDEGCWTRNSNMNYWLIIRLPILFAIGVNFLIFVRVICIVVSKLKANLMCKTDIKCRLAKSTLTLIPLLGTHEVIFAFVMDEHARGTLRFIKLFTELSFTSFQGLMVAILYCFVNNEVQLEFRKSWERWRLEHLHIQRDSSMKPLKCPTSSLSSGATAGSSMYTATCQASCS
CCT modulator: High-Throughput Screening for Modulators of Cytosolic Chaperonin Activity; purified chaperonin ATPase assay, HTRF ADP detection, 30 min; activity change, % (no concentration beside the values), hits read low; 360,000 tested, 0.3% active; in the data active = activity change below about -30%; also: % is scaled to controls: 0 for no effect and ±100 for the full control effect
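TRiC at 40 or 20 nM final (batch-dependent) in 30 mM Tris pH 7.4, 100 mM KCl, 5 mM MgCl2, 1 mM DTT, with compound at single 76 uM and 10 uM ATP, 30 min at 37 deg C. ADP detected by HTRF Transcreener, 665/615 ratio.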
uPA surface inh: qHTS for Inhibitors of Cell Surface uPA Generation; AID 540303, 2011; 330,000 tested, 0.31% active; Potency, µM (titrated, usually from 38.3 µM), for the others: at the top dose activity change, negative = inhibition, actives largely listed as inhibitors; cell surface uPA generation assay, qHTS; active = well fitted inhibition curve with a large enough effect; inconclusive = small, poorly fitted or top-dose-only effect; inactive = no such curve, though single readings can be large or run the other way; tested in mouse RAW 264.7 cells; also: potency is read from the fitted curve at half-maximal effect; % is scaled to controls: 0 for no effect and ±100 for the full control effect; nearly all actives have a fitted effect of over 55% in size
HEK293 tox: qHTS of GLP-1 Receptor Inverse Agonists: Cytotox Screen. AID 624418, 2012. 410,000 tested, 0.13% active. HEK293 cAMP-luciferase reporter cells, luminescence, 24 h. Potency, µM (series often up to 38.3 µM), for the others: top-dose activity change, negative = inhibition, actives largely listed as inhibitors;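 also: loss of luciferase light is scored as toxicity; potency is read from the fitted curve at half-maximal effect; % is scaled to controls: 0 for no effect and ±100 for the full control effect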
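A 23 nL compound transfer followed 12 hours of cell culture at 37 deg C; exposure then lasted 24 hr. Luciferase assay detection reagent was dispensed and plates read for luminescence after a 12 min room-temperature wait.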
GLP-1R inv ag: qHTS of GLP-1 Receptor Inverse Agonists (Inhibition Mode); Glucagon-like peptide 1 receptor (Homo sapiens), P43220; HEK293 GLP-1R CRE-luciferase, luminescence, 24 h; GLP-1R form is constitutively active; Potency, µM (series often up to 38.3 µM), inactives show top-dose activity change, negative = inhibition, usual class: inhibitors; 410,000 tested, 1.6% active; AID 624417, 2012; also: potency is read from the fitted curve at half-maximal effect; % is scaled to controls: 0 for no effect and ±100 for the full control effect; nearly all actives have a fitted effect of over 55% in size
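GLP-1R inverse agonism mode: basal reporter luminescence in engineered HEK293 cells measured after one day of compound exposure at 37 deg C, with a 12 min room-temperature detection step.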
An asterisk follows results filed as active; ? = inconclusive; . = no result shown. Unless noted, calls follow the shape of the dose curve; as a rule, active = well fitted curve in the direction sought with a large enough effect; inconclusive = small, poorly fitted or top-dose-only effect, or another doubt; inactive = no such curve, though single readings can be large; an effect the other way counts as inactive or inconclusive.

SMILES	Mm-Cpn inhibitor	GLP-1R agonist	CCT modulator	uPA surface inh	HEK293 tox	GLP-1R inv ag
CCOC(=O)c1cc(-c2ccccc2)n(CC(=O)Nc2ccccc2OCC)c1C	.	.	.	.	5%	12%
Cc1ccn2c(NC3CCCCC3)c(-c3cccc(SC4CCCCC4)c3)nc2c1	-2%	4%	-2	4%	-20%	?
Cc1ccnc(N2C(=O)c3cccc4c([N+](=O)[O-])ccc(c34)C2=O)c1	-7%	-9%	0	?	216%	23%
CC(C)Cc1nc(N2CCN(C(=O)c3ccco3)CC2)c(C#N)c2c1CCCC2	-1%	19%	0	5%	-26%	8.9µM*
COc1cccc(CSc2nc3ccccc3[nH]2)c1	-2%	2%	-1	8.9µM*	-9%	-22%
FC(F)(F)c1cc(CCN2CCNC[C@@H]2CC2CCCCC2)cc(C(F)(F)F)c1	2%	-11%	2	-18%	0%	9%
COc1cccc(-n2cc(C(=O)Oc3cccc(C(F)(F)F)c3)c3ccccc3c2=O)c1	.	.	.	.	15%	-7%
CC(=O)OCC(=O)[C@@]1(O)[C@H](C)C[C@H]2C3C[C@H](F)C4=CC(=O)C=CC4(C)C3[C@@H](O)CC21C (some centres undefined)	.	-4%	.	.	.	.
O=C(CSc1nc(-c2ccccc2)cc(C(F)(F)F)n1)c1cccc([N+](=O)[O-])c1	-5%	-2%	-2	4%	-14%	?
Cc1ccc(Cn2c(CO)cnc2SCC(=O)Nc2cccc(F)c2)cc1	.	0%	.	.	-4%	-19%
Cc1ccc(N2CC(C(=O)NC3CC3)CC2=O)cc1Cl (centres undefined)	3%	6%	1	0%	-1%	1%
CCn1c(Oc2cccc(Br)c2)nc2c1c(=O)n(C)c(=O)n2C	1%	22%	-44*	27%	-1%	6%
CC(C)Sc1ncc(Cl)c(C(=O)Nc2ccc(S(=O)(=O)N3CCCCC3C)cc2)n1 (centres undefined)	.	.	.	.	1%	?
CCOC(=O)c1ccc(NC(=O)CC2C(=O)N(c3cccc(OC)c3)C(=O)N2Cc2cccnc2)cc1 (centres undefined)	.	.	.	.	3%	-5%
COc1cccc(NC(=O)C(Sc2nnc(Nc3ccccc3C)s2)c2ccccc2)c1 (centres undefined)	-1%	-10%	1	-9%	?	10µM*
CC(C)(Oc1ccc(Cl)cc1)C(=O)NC1CCN(Cc2ccccc2)CC1	-4%	6%	2	-6%	-7%	8.9µM*
CC1CCN(S(=O)(=O)c2ccc3c(ccc(=O)n3CC(=O)NCc3ccccc3)c2)CC1	.	.	.	.	-4%	0%
O=C(c1cncc(Br)c1)N1CCN(c2ccc(N3CCOCC3)nn2)CC1	-1%	-1%	-37*	-10%	-3%	-5%
CCOC(=O)C1=CN(Cc2cccc(F)c2)S(=O)(=O)N(C)C1c1ccc(F)c(Cl)c1 (centres undefined)	-1%	0%	3	-5%	1%	10µM*
Cc1ccccc1CNCc1c(C(=O)O)c(C)n(Cc2ccc(F)cc2Cl)c1C	.	.	.	.	-3%	2%
CCCn1c(C(C)Nc2nc(-c3ccc(C)cc3)cs2)nc2ccccc21 (centres undefined)	0%	6%	2	-22%	?	11µM*
CCn1cc(/C=C/c2cc[n+](C)cc2)c2ccccc21	-2%	-4%	1	3%	89%	?
CCOC(=O)c1ccc(OCC2c3cc(OC)c(OC)cc3CCN2C(=O)Cc2ccc(OC)c(OC)c2)cc1 (centres undefined)	.	25%	.	.	3%	33%
CCN(CC)C(=O)c1cnn(-c2ccccc2)c1NC(=O)c1ccco1	2%	3%	-1	4%	8%	30%
COc1ccc(C(=O)Nc2ccc3ccccc3c2)cc1	-3%	-1%	-1	5µM*	-15%	?
SMILES	Mm-Cpn inhibitor	GLP-1R agonist	CCT modulator	uPA surface inh	HEK293 tox	GLP-1R inv ag
Cc1ccc(OCCCCCCN2CCNCC2)cc1	.	14%	1	-5%	-25%	2.2µM*
Cc1ccc(-c2cc(C(F)F)n3ncc(C(=O)N4CCN(c5ccccn5)CC4)c3n2)cc1	0%	1%	-1	?	5%	6.3µM*
COc1cc(/C=C2/C(=O)NN(c3ccccc3)C2=O)cc(Br)c1O	-4%	-2%	1	11%	-31%	?
CC(C)CCn1nnnc1CN1CCN(C(c2ccccc2)c2ccccc2)CC1	2%	8%	0	1%	-10%	13µM*
CCN1CCc2nc3sc(C(=O)c4ccccc4)c(N)c3cc2C1	.	.	.	.	-17%	-14%
Cc1ccccc1CNC(=O)c1oc2c(c1C)-c1nn(Cc3ccc(Cl)cc3)cc1CC2	.	.	.	.	1%	10µM*
CCOC(=O)c1c(NC(=O)COc2ccc(OC)cc2)sc(C(=O)N(CC)CC)c1C	.	.	.	.	-17%	7.9µM*
CCC/C(=C1/c2ccccc2C(=O)N1c1ccccc1)c1ccc(O[C@@H]2CCCCO2)cc1	0%	-6%	-2	6%	2%	13µM*
C=C1C(=O)O[C@@H]2[C@H]1CC[C@H](C)[C@]1(O)CCC(=O)[C@@]21C	-2%	-7%	0	?	?	8.9µM*
Cc1ccccc1NC(=S)NC(=O)c1cc(-c2ccccc2)nc2ccccc12	-8%	-7%	0	7%	0%	7.9µM*
Cc1cccc(CC2C(=O)Nc3ccccc32)c1 (centres undefined)	.	.	.	.	-26%	19%
COc1ccc(CCNC(=O)c2cc(-c3ccccc3)nc3ccccc23)cc1OC	.	17%	.	.	-2%	19%
CSc1ccc(CN(C)C(=O)C23CC4CC(CC(Cl)(C4)C2)C3)cc1	2%	32%	-3	-14%	-3%	10µM*
Cc1ccc2c(C)c(C(=O)NCCN3CCCC(O)C3)oc2c1C (centres undefined)	1%	-2%	-38*	2%	15%	?
CCOC(=O)c1c(NC(=O)c2nc(S(C)(=O)=O)ncc2Cl)sc(C(C)=O)c1C	.	.	.	.	-21%	-27%
CCC(Oc1ccccc1)C(=O)NC1CCSC1=O (centres undefined)	1%	4%	-2	0%	17%	3%
O=C(OCC(=O)N(CCc1ccccc1)Cc1ccccc1)c1ccccc1O	1%	-14%	1	-13%	16%	10µM*
CCOC(=O)c1ccc(NS(=O)(=O)c2ccc3c(c2)CCN3C(=O)CC)cc1	.	1%	.	.	-3%	-1%
Cc1ccc(C)c(N2CCN(C(=O)C3CCCN(S(=O)(=O)c4ccc5c(c4)oc(=O)n5C)C3)CC2)c1 (centres undefined)	.	0%	.	.	-16%	15%

Screening results (PubChem)
